Experiment in all cases: DAPPL (digital affinity profiling via proximity ligation, sequencing); 10 mM Tris-HCl pH 7.5, 50 mM NaCl, 1 mM DTT, 4% glycerol, room temperature, 30 min; GST-TFs on glutathione beads, 16-mer random dsDNA library, 0.1% formaldehyde crosslink after washing; high values mean tight binding
The target in one experiment is T1, FEV (Homo sapiens, UniProt Q99581 1-238).
T1 sequence: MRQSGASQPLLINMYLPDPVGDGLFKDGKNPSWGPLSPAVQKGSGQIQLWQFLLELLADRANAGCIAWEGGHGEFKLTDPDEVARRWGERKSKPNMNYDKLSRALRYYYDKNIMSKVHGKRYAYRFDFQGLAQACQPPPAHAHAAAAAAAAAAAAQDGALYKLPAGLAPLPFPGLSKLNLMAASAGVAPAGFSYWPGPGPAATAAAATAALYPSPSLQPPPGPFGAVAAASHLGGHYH
Conditions: protein: recombinant; tags: N-terminal GST; dsDNA, one strand shown. In short, it runs like this: (§1)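 Human transcription factors carrying a GST fusion were produced in yeast, bound to glutathione beads, tagged with DNA barcodes and pooled together with a tag-only sample. Each pool was held with 200 nmole of a random double-stranded 16-mer DNA library in Tris/NaCl/DTT/glycerol buffer for 30 min at room temperature, then washed, crosslinked in 0.1% formaldehyde, proximity-ligated with BsaI/T4 ligase (1 h, 37 °C), PCR-amplified and sequenced on an Illumina NextSeq500. Binding signal is the read frequency of each hexamer for a given factor divided by its frequency in the tag-only sample.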

In the next experiment the target is ETV5 (Homo sapiens, UniProt P41161 1-510). Conditions: protein: recombinant; tags: N-terminal GST; dsDNA, one strand shown. In short, it runs like this:
as §1

A further experiment concerns the target HSF1 (Homo sapiens, UniProt Q00613 1-529). Conditions: protein: recombinant; tags: N-terminal GST; chain copies: 3; dsDNA, one strand shown. In short, it runs like this:
as §1

Another experiment addresses T2, SPIC (Homo sapiens, UniProt Q8N5J4 1-248).
T2 sequence: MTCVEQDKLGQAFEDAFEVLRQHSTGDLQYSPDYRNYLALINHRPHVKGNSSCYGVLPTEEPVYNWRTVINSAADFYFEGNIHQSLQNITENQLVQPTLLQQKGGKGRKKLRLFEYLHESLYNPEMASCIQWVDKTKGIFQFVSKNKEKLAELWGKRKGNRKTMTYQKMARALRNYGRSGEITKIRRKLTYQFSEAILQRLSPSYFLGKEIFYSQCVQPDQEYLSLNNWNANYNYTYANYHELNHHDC
The note with it: protein: recombinant; tags: N-terminal GST; dsDNA, one strand shown. In short, it runs like this: as §1

The target of another experiment is ELF4 (Homo sapiens, UniProt Q99607 1-663). Conditions: protein: recombinant; tags: N-terminal GST; dsDNA, one strand shown. A digest of the protocol: as §1
ELF4, sequence (Q99607 whole entry): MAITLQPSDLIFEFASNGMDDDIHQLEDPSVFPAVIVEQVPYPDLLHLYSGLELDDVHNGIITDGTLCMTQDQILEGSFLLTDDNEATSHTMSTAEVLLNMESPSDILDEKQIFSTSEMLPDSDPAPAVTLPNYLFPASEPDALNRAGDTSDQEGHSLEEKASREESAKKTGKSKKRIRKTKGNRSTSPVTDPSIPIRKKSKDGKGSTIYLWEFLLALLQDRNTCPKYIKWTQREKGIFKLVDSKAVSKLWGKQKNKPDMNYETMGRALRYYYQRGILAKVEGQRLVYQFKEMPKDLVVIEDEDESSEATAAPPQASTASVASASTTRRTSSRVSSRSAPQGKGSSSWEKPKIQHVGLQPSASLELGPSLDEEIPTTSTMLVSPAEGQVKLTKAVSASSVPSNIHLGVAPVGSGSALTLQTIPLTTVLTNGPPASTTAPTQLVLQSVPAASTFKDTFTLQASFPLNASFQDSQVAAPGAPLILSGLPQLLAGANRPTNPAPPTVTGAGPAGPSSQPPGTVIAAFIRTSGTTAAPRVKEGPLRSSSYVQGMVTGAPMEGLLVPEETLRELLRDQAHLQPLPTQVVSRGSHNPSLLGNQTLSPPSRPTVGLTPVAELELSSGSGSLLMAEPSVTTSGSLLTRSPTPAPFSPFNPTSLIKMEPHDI
The target of the next experiment is T3, ELK4 (Homo sapiens, UniProt P28324-2 1-405).
T3 sequence: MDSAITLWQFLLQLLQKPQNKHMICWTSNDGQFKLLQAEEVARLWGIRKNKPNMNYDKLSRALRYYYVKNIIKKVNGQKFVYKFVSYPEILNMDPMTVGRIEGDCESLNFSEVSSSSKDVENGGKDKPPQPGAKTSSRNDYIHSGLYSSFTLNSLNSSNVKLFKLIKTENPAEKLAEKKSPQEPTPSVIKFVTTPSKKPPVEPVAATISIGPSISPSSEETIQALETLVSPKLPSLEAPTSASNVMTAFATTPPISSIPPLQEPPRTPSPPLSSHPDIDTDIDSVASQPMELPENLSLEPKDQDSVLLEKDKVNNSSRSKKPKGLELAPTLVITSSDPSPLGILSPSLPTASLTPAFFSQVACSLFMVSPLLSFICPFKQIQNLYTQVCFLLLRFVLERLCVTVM
The note with it: protein: recombinant; tags: N-terminal GST; dsDNA, one strand shown. In short, it runs like this:
as §1

The target in the next experiment is T4, ETV2 (Homo sapiens, UniProt O00321 1-342).
T4 sequence: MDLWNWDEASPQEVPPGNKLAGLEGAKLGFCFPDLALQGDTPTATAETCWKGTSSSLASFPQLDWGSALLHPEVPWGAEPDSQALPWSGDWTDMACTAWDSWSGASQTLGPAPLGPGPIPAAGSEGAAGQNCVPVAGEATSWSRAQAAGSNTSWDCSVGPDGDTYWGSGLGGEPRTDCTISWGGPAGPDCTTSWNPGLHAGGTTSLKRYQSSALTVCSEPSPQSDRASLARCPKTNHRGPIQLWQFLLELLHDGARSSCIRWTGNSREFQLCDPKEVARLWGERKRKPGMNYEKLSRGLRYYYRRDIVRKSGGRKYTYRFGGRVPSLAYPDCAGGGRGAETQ
Conditions: protein: recombinant; tags: N-terminal GST; dsDNA, one strand shown. A digest of the protocol: as §1

The target of the next experiment is T5, ELF3 (Homo sapiens, UniProt P78545 1-371).
T5 sequence: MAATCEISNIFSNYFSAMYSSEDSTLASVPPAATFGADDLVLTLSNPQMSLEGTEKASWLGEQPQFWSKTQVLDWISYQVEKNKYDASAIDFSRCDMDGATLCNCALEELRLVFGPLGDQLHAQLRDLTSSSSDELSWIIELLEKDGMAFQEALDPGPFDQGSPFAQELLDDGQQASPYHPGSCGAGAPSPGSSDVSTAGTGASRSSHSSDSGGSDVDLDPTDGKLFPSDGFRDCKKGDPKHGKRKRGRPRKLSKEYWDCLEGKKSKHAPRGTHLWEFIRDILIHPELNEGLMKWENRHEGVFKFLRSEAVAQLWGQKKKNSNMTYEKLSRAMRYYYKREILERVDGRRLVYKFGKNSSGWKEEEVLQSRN
The note with it: protein: recombinant; tags: N-terminal GST; dsDNA, one strand shown. A digest of the protocol: as §1

Another experiment addresses CRX (Homo sapiens, UniProt O43186 1-299). Conditions: protein: recombinant; tags: N-terminal GST; dsDNA, one strand shown. In short, it runs like this:
as §1

The target of another experiment is ETV1 (Homo sapiens, UniProt P50549 1-477). The note with it: protein: recombinant; tags: N-terminal GST; dsDNA, one strand shown. In short, it runs like this: as §1
ETV1, sequence (P50549 whole entry): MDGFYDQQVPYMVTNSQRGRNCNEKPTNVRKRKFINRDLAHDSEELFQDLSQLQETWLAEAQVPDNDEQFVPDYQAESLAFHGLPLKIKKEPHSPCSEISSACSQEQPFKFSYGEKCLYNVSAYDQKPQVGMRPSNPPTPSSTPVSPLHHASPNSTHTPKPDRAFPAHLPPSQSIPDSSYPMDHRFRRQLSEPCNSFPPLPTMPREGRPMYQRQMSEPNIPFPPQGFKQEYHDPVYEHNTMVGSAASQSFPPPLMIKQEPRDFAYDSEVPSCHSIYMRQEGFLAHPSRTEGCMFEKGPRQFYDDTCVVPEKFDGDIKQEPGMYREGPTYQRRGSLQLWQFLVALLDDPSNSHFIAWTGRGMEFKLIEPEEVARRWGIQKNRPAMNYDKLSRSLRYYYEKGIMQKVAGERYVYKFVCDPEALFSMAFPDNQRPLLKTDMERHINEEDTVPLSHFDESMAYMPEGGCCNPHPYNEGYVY
For a further experiment, the target named is T6, ERF (Homo sapiens, UniProt P50548 1-548).
T6 sequence: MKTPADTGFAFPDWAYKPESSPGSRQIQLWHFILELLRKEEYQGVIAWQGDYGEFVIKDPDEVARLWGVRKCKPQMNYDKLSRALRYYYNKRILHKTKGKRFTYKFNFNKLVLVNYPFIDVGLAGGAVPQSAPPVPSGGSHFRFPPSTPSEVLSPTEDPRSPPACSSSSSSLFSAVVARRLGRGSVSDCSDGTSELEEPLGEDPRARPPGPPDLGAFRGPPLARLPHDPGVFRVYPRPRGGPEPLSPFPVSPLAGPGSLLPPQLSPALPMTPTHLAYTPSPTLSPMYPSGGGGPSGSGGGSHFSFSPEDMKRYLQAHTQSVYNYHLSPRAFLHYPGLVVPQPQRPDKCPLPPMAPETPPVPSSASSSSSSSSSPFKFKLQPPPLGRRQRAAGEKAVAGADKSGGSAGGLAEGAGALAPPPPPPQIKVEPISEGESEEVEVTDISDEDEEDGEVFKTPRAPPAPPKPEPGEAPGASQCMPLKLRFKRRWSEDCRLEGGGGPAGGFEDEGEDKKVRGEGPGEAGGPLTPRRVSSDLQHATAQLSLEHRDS
The note with it: protein: recombinant; tags: N-terminal GST; dsDNA, one strand shown. In short, it runs like this:
as §1

The next experiment addresses T7, ETV3L (Homo sapiens, UniProt Q6ZN32 1-361).
T7 sequence: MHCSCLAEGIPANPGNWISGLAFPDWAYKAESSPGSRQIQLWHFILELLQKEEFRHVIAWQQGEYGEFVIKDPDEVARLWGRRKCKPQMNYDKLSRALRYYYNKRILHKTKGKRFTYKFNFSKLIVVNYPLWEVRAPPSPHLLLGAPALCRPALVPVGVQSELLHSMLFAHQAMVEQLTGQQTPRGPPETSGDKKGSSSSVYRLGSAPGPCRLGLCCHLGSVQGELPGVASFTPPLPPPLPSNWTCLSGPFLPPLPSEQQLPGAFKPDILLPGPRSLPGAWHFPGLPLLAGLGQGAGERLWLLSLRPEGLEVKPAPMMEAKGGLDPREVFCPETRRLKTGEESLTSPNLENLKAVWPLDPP
The note with it: protein: recombinant; tags: N-terminal GST; dsDNA, one strand shown. A digest of the protocol:
as §1

A further experiment concerns the target T8, ETS2 (Homo sapiens, UniProt P15036 1-469).
T8 sequence: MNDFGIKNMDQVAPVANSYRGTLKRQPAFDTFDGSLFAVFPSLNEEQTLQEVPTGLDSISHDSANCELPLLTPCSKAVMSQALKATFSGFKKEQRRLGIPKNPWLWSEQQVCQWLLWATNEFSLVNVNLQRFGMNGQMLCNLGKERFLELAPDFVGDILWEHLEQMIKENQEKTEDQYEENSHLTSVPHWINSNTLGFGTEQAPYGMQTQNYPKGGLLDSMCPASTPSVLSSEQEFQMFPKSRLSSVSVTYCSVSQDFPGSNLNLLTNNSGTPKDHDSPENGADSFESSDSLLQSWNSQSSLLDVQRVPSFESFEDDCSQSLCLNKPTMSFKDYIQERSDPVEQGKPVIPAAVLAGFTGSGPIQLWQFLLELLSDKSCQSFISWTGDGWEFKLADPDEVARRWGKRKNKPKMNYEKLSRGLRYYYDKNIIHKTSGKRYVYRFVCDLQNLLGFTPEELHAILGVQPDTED
Conditions: protein: recombinant; tags: N-terminal GST; dsDNA, one strand shown. In short, it runs like this: as §1

The next experiment addresses T9, SPDEF (Homo sapiens, UniProt O95238 1-335).
T9 sequence: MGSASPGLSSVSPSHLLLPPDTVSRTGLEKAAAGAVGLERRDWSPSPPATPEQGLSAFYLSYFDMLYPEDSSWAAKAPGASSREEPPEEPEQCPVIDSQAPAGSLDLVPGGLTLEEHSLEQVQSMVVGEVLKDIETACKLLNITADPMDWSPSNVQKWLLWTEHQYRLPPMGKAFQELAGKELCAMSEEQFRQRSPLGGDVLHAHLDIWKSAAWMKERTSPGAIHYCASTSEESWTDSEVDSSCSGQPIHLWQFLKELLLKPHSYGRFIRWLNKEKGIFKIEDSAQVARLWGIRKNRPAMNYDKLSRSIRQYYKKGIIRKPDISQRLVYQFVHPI
Conditions: protein: recombinant; tags: N-terminal GST; dsDNA, one strand shown. In short, it runs like this:
as §1

The target in the next experiment is T10, ETV7 (Homo sapiens, UniProt Q9Y603 1-341).
T10 sequence: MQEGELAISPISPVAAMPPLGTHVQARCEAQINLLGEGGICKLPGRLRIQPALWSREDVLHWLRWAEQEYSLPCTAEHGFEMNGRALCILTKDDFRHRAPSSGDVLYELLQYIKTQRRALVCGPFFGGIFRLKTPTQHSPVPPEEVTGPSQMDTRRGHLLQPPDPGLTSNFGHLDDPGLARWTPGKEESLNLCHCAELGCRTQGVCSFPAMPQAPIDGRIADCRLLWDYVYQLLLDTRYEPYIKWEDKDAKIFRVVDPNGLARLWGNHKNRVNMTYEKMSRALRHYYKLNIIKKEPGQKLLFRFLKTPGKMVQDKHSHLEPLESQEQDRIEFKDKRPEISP
The note with it: protein: recombinant; tags: N-terminal GST; dsDNA, one strand shown. In short, it runs like this: as §1

A further experiment concerns the target T11, ELF5 (Homo sapiens, UniProt Q9UKW6-2 1-255).
T11 sequence: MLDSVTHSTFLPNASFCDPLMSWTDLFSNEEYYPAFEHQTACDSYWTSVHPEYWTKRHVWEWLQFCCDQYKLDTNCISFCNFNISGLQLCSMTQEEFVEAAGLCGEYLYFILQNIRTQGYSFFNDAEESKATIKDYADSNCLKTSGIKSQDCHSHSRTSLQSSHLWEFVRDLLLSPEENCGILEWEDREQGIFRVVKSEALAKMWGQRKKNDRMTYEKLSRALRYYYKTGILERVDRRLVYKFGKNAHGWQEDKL
Conditions: protein: recombinant; tags: N-terminal GST; dsDNA, one strand shown. A digest of the protocol: as §1

For another experiment, the target named is T12, ETV3 (Homo sapiens, UniProt P41162-2 1-143).
T12 sequence: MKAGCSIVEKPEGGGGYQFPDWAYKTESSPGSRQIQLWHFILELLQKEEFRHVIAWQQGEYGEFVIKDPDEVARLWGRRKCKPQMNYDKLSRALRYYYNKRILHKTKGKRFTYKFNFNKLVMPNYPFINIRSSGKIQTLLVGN
Conditions: protein: recombinant; tags: N-terminal GST; dsDNA, one strand shown. In short, it runs like this:
as §1

Another experiment deals with ETV6 (Homo sapiens, UniProt P41212 1-452). Conditions: protein: recombinant; tags: N-terminal GST; dsDNA, one strand shown. A digest of the protocol:
as §1

ETV5, sequence (P41161 whole entry): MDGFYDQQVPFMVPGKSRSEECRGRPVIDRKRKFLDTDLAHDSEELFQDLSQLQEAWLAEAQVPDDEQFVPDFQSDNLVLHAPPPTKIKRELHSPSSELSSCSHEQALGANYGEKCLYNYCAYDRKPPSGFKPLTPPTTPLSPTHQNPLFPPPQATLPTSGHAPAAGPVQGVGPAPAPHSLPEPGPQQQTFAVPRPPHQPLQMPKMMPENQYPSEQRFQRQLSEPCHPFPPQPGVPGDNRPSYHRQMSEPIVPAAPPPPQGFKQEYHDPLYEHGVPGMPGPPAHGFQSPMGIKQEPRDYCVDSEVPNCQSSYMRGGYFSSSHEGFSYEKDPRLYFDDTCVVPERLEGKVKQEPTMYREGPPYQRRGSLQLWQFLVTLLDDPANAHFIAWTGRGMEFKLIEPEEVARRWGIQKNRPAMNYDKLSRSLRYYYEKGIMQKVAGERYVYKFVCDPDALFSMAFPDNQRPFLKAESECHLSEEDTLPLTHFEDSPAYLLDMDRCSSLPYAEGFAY
HSF1, sequence (Q00613 whole entry): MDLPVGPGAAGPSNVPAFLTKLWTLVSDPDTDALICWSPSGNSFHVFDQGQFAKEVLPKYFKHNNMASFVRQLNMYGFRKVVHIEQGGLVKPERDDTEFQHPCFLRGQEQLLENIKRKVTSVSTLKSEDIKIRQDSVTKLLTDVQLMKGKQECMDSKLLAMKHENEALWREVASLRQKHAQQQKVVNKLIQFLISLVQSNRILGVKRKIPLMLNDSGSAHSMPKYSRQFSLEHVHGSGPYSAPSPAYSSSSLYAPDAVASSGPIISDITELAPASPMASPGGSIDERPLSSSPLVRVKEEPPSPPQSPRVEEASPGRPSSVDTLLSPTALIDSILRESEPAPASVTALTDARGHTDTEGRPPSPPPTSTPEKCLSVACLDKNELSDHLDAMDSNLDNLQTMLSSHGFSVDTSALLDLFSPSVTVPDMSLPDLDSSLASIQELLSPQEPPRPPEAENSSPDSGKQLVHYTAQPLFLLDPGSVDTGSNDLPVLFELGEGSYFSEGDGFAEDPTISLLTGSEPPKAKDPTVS
ETV6, sequence (P41212 whole entry): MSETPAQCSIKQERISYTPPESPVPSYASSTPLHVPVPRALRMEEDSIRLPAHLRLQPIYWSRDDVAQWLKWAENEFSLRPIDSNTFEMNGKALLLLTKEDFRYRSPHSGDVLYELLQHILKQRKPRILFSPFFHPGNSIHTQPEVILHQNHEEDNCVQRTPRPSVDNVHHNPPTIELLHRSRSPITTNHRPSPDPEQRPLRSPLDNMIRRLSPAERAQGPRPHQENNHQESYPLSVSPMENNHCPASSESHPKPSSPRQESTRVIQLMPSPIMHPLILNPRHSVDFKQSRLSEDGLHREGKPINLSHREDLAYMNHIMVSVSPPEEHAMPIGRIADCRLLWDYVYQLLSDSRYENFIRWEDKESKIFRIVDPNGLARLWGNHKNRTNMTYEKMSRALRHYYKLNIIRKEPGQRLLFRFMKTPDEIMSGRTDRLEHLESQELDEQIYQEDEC
CRX, sequence (O43186 whole entry): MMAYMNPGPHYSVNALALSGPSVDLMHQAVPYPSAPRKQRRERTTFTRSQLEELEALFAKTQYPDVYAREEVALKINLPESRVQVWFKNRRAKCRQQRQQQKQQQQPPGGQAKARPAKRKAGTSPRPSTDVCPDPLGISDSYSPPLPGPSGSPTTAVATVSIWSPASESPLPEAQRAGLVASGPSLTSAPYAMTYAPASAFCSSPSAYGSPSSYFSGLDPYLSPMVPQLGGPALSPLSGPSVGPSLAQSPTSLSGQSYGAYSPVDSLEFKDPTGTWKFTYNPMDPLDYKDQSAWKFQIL

As to TCTTTC, the binding signal in the experiment with FEV was 1.39 fold enrichment (6-mer frequency, TF over GST control); in the experiment with ETV5, 1.36 fold enrichment (6-mer frequency, TF over GST control); with HSF1, 1.82 fold enrichment (6-mer frequency, TF over GST control); with SPIC it was 1.31 fold enrichment (6-mer frequency, TF over GST control); with ELF4, 1.32 fold enrichment (6-mer frequency, TF over GST control); in the experiment with ELK4, 1.46 fold enrichment (6-mer frequency, TF over GST control). The binding signal in the experiment with ETV2 was 1.42 fold enrichment (6-mer frequency, TF over GST control); with ELF3, 1.19 fold enrichment (6-mer frequency, TF over GST control); with CRX, 1.41 fold enrichment (6-mer frequency, TF over GST control); with ETV1, 1.47 fold enrichment (6-mer frequency, TF over GST control); in the experiment with ERF it was 1.33 fold enrichment (6-mer frequency, TF over GST control); with ETV3L it was 1.39 fold enrichment (6-mer frequency, TF over GST control). The binding signal with ETS2 was 1.43 fold enrichment (6-mer frequency, TF over GST control); with SPDEF, 1.44 fold enrichment (6-mer frequency, TF over GST control); with ETV7 it was 1.27 fold enrichment (6-mer frequency, TF over GST control); in the experiment with ELF5, 1.48 fold enrichment (6-mer frequency, TF over GST control); in the experiment with ETV3, 1.44 fold enrichment (6-mer frequency, TF over GST control); in the experiment with ETV6 it was 1.38 fold enrichment (6-mer frequency, TF over GST control).

These data come from publication PMC7862700, “An all-to-all approach to the identification of sequence-specific readers for epigenetic DNA modifications on cytosine”.
